# Data published in PubChem BioAssay (NCATS).
# Inconclusive results are not listed. Entries that show only a call come without a potency. Values without a mark were called inactive. Calls of active or inactive are those of the source. Calls come from the whole dose curve; as a rule, active = well fitted curve in the direction sought with a large enough effect; inconclusive = small, poorly fitted or top-dose-only effect, or another doubt; inactive = no such curve, though single readings can be large; an effect the other way counts as inactive or inconclusive.
# Experiments:
# [1] = P-glycoprotein substrates identified in KB-8-5-11 adenocarcinoma cell line, qHTS therapeutic library screen (AID 1346987); settings: KB-8-5-11 (P-gp overexpressing) viability, CellTiter-Glo, 72 h; series mostly up to 44.5 µM; note: nearly all actives have a fitted effect of over 65% in size
# Outline: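 KB-8-5-11: colchicine-selected sub-line of KB-3-1 over-expressing P-gp; assay medium lacked colchicine. 72 h drug exposure at 37 degree C, CellTiter-Glo.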
# [2] = NS1 protein of Zika virus - qHTS assay to identify small molecule inhibitors in human HEK 293 cells (AID 1347053); settings: HEK293 ZIKV MR766 infection, NS1 TR-FRET, 24 h; series mostly up to 46.1 µM; note: nearly all actives have a fitted effect of over 55% in size
# Outline: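 HEK 293 cells pretreated with compound for 1 h, then infected with ZIKV MR766 (MOI 0.5) for 24 h at 37 C. NS1 detected by TR-FRET with two anti-NS1 antibodies; normalized to uninfected (0%) and infected (100%) wells.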
# [3] = qHTS of pediatric cancer cell lines to identify multiple opportunities for drug repurposing: Primary screen for TC32 cells (AID 1347089); settings: TC32 Ewing sarcoma viability, CellTiter-Glo luminescence, 48 h; series mostly up to 45.8 µM; note: nearly all actives have a fitted effect of over 60% in size
# Outline: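 Luminescent CellTiter-Glo read-out of metabolically active TC32 cells after 48 h compound exposure. Primary: MIPE 11-point, 0.78 nM–46 µM; NPC 8-point, 0.59 nM–46 µM. Confirmatory: 11-point dilutions.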
# [4] = qHTS of pediatric cancer cell lines to identify multiple opportunities for drug repurposing: Primary screen for DAOY cells (AID 1347090); settings: DAOY medulloblastoma viability, CellTiter-Glo luminescence, 48 h; series mostly up to 46 µM; note: nearly all actives have a fitted effect of over 55% in size
# Outline: (§1)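 Viability measured as metabolically active cells via CellTiter-Glo luminescence following 48 hours of compound exposure, 11-point dilutions in confirmatory testing. 500-1,000 cells/well plated 5 hours before dosing; controls were DMSO and 2.3 µM bortezomib.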
# [5] = qHTS of pediatric cancer cell lines to identify multiple opportunities for drug repurposing: Primary screen for SJ-GBM2 cells (AID 1347091); settings: SJ-GBM2 viability, CellTiter-Glo luminescence, 48 h; series mostly up to 46 µM
# Outline: as §1
# [6] = qHTS of pediatric cancer cell lines to identify multiple opportunities for drug repurposing: Primary screen for A673 cells (AID 1347092); settings: A673 Ewing sarcoma viability, CellTiter-Glo ATP luminescence, 48 h; series mostly up to 46 µM; note: nearly all actives have a fitted effect of over 45% in size
# Outline: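 A673 cells (500-1,000 cells/well in growth media) were pre-incubated 5 h at 37 degrees C, then exposed to compounds for 48 h. Viability was read as CellTiter-Glo luminescence; concentration-response curves came directly from the primary screen.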
# [7] = qHTS of pediatric cancer cell lines to identify multiple opportunities for drug repurposing: Primary screen for SK-N-MC cells (AID 1347093); settings: SK-N-MC viability, CellTiter-Glo luminescence, 48 h; series mostly up to 46 µM
# Outline: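 Metabolically active cells were quantified by ATP-dependent luminescence (CellTiter-Glo, 15 min at room temperature) following 48 h treatment. Cells had been plated at 500-1,000 per well and settled for 5 h beforehand.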
# [8] = qHTS of pediatric cancer cell lines to identify multiple opportunities for drug repurposing: Primary screen for BT-37 cells (AID 1347094); settings: BT-37 viability, CellTiter-Glo luminescence, 48 h; series mostly up to 57.3 µM
# Outline: (§2)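 Readout: CellTiter-Glo luminescence, 48 h treatment. Controls DMSO (neutral) and bortezomib 2.3 µM final (positive). Potency and efficacy taken from primary-screen concentration-response curves.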
# [9] = qHTS of pediatric cancer cell lines to identify multiple opportunities for drug repurposing: Primary screen for NB-EBc1 cells (AID 1347095); settings: NB-EBc1 neuroblastoma viability, CellTiter-Glo luminescence, 48 h; series mostly up to 46 µM
# Outline: as §2
# [10] = qHTS of pediatric cancer cell lines to identify multiple opportunities for drug repurposing: Primary screen for U-2 OS cells (AID 1347096); settings: U-2 OS viability, CellTiter-Glo luminescence, 48 h; series mostly up to 46 µM; note: nearly all actives have a fitted effect of over 50% in size
# Outline: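 Viability after 48 h compound treatment at 37C, 500-1,000 cells/well, read as ATP luminescence with CellTiter-Glo. Primary screens used 11-point (MIPE, 0.78 nM-46 µM) or 8-point (NPC, 0.59 nM-46 µM) final concentrations; follow-up screens used 11-point dilutions.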
# [11] = qHTS of pediatric cancer cell lines to identify multiple opportunities for drug repurposing: Primary screen for Saos-2 cells (AID 1347097); settings: Saos-2 viability, CellTiter-Glo ATP luminescence, 48 h; series mostly up to 46 µM; note: nearly all actives have a fitted effect of over 40% in size
# Outline: as §2
# [12] = qHTS of pediatric cancer cell lines to identify multiple opportunities for drug repurposing: Primary screen for SK-N-SH cells (AID 1347098); settings: SK-N-SH viability, CellTiter-Glo luminescence, 48 h; series mostly up to 57 µM; note: nearly all actives have a fitted effect of over 65% in size
# Outline: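 Cells (500-1,000/well) rested 5 h, then received compounds for 48 h; metabolically active cells were measured by CellTiter-Glo luminescence. Final concentrations spanned up to 46 µM (MIPE, 11-point) or 0.59 nM-46 µM (NPC, 8-point) in primary screens, 11-point in follow-ups.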
smiles,measurement,setting,value
C=C(C)C(C)C1OC23CC4(CO2)C(CCC2C5(C)CCC(OC6OCC(O)C(OC7OC(CO)C(O)C(OC8OCC(O)C(O)C8O)C7O)C6OC6OC(CO)C(O)C6O)C(C)(C)C5CCC24C)C3C(C)(O)C1OC(C)=O (stereo unspecified),"activity change, negative = cytotoxicity",[1],3.91% [at 9.29 µM]
N#CCc1ccc(O)cc1O[C@@H]1O[C@H](CO)[C@@H](O)[C@H](O)[C@H]1O,Potency,[1],inactive
C[C@]1(O)CC[C@@H]2C(C(=O)O)=CO[C@@H](O[C@@H]3O[C@H](COC(=O)c4ccc(O)cc4)[C@@H](O)[C@H](O)[C@H]3O)[C@@H]21,Potency,[1],inactive
OCC1OC(Oc2cc(O)c3c(c2)OC(c2ccc(O)cc2)C(O)C3)C(O)C1O (stereo unspecified),Potency,[1],inactive
CC(=O)O[C@]1(C(C)=O)CC[C@H]2[C@@H]3CCC4=CC(=O)CC[C@]4(C)[C@@]3(F)[C@@H](O)C[C@@]21C,Potency,[1],inactive
C=CC(C)(C)C1(CC2NC(=O)C3CCCN3C2=O)C(=O)Nc2cc3c(cc21)C=CC(C)(C)O3 (stereo unspecified),Potency,[1],inactive
COc1cc([C@H]2OC[C@@H]3[C@@H](c4ccc(O[C@@H]5O[C@H](CO)[C@@H](O)[C@H](O)[C@H]5O)c(OC)c4)OC[C@]23O)ccc1O,Potency,[1],inactive
CC(=O)OC(C)OC(=O)C(C)c1ccc(-c2ccccc2)c(F)c1 (stereo unspecified),Potency,[1],inactive
same,outcome,[2],inactive
same,outcome,[3],inactive
same,outcome,[4],inactive
same,outcome,[5],inactive
same,outcome,[6],inactive
same,outcome,[7],inactive
same,outcome,[8],inactive
same,outcome,[9],inactive
same,outcome,[10],inactive
same,outcome,[11],inactive
same,outcome,[12],inactive
CC(C)(OC1OC(CO)C(O)C(O)C1O)C1CCC(O)(CO)C2CC(O)C(C)(O)C2C1 (stereo unspecified),Potency,[1],inactive
C/C=C1\[C@H](O[C@@H]2O[C@H](CO)[C@@H](O)[C@H](O)[C@H]2O)OC=C(C(=O)OC)[C@H]1CC(=O)OC,Potency,[1],inactive
